Most compounds without a hit are left out; they make up all but 3.4% or so of the library.
FBW7 act – FBW7 E3 ligase activators, primary screen, biochemical, AlphaScreen, human; 650,000 compounds, 0.13% hits; AlphaScreen FBW7–phospho-cyclin E peptide binding, activator screen; normalized activity (activation), % at 26.1 µM; AID 1259310, 2017; F-box/WD repeat-containing protein 7 (Homo sapiens), Q969H0; in the data active = normalized activity above about 1.9%;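 note: purified mutant Fbw7 with reduced substrate affinity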
Target sequence (Q969H0 whole entry, looked up): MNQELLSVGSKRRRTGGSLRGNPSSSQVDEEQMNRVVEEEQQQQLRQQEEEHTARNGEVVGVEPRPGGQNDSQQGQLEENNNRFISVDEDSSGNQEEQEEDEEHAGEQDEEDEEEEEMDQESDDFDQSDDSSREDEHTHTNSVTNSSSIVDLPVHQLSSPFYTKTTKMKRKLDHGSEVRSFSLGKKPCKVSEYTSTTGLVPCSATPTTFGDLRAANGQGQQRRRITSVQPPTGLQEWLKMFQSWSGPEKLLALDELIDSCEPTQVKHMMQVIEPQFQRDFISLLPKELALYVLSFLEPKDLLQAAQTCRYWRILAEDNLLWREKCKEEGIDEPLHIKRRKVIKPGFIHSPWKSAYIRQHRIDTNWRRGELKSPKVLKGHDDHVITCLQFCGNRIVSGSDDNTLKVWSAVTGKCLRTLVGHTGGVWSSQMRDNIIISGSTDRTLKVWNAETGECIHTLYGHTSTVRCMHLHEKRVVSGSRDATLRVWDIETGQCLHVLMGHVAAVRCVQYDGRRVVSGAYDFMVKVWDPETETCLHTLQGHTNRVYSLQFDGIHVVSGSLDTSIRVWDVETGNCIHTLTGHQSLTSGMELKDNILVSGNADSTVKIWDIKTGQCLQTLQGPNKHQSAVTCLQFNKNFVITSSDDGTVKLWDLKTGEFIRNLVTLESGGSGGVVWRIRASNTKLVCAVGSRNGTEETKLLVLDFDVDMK
TEAD-YAP block – TEAD-YAP interaction inhibition, primary screen, TEAD-YAP interaction inhibitor project, luminescence, HEK-TIYL cells; TEAD-Gal4/YAP UAS-luciferase luminescence; inhibition, % at 9.12 µM; 640,000 compounds, 1.4% hits; in the data active = inhibition above about 32%;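 note: 0% = median of test compound wells and 100% = reference inhibitor wells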
GPR151 ag – activators of human GPR151, primary screen, cell-based, PathHunter beta-arrestin, luminescence; G-protein coupled receptor 151 (Homo sapiens), Q8TDV0; PathHunter beta-arrestin GPR151 cells; activation, % at 11.2 µM; 650,000 compounds, 1% hits; in the data active = activation above about 4.9%;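 note: 0% = median of compound wells and 100% = cells with positive control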
MITF primary – MITF inhibitors, primary screen, biochemical, AlphaScreen, human; Microphthalmia-associated transcription factor (Homo sapiens), O75030; AlphaScreen MITF homodimerization, bead proximity signal; inhibition, % at 2.6 µM; 650,000 compounds, 0.91% hits; in the data active = inhibition above about 50%;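 note: 0% = vehicle wells with protein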
MITF confirm – MITF inhibitors, retest of hits, confirmation, biochemical, AlphaScreen, triplicate. shares compounds with MITF primary. AlphaScreen MITF homodimerization, biotin/His-MITF beads. inhibition, % at 2.6 µM. 4,700 compounds, 16% hits. AID 1259372, 2018;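 active = inhibition above a cutoff derived from the DMSO control wells, cut at about 28% in these data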;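 note: 0% = MITF dimer wells with DMSO only; inhibitors lower the bead chemiluminescence by keeping MITF from dimerizing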
AlphaScreen intf2 – AlphaScreen optical interference compounds, counter-screen for MITF inhibitor project, biochemical, triplicate | shares compounds with MITF primary | LysRS AlphaScreen counterscreen, signal interference | inhibition, % at 2.6 µM | 4,700 compounds, 7.6% hits;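 active = inhibition above a cutoff derived from the DMSO control wells, cut at about 30% in these data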
Starred values were filed as active, the others as inactive; x = no result shown.

SMILES	FBW7 act	TEAD-YAP block	GPR151 ag	MITF primary	MITF confirm	AlphaScreen intf2
COc1ccc(Br)cc1CN(CCc1ccc2c(c1)OCO2)Cc1cccnc1	0	8	-1	52*	-5	-2
Cc1cccc(-n2c(O)c(C=Nc3ccccc3I)c(=O)[nH]c2=O)c1	1	15	-1	5	x	x
CCOc1ccccc1C(=O)Nc1c2c(nn1-c1cccc(C)c1C)CSC2	0	-16	1	8	x	x
Cc1cc(C)n(CCNC2CCN(c3ccc(C(=O)NC(C)c4ccccc4)cc3)CC2)n1 (stereo not drawn)	0	11	-2	91*	0	-2
O=C(/C=C/c1ccc(Br)cc1)c1cccs1	0	-21	0	-6	x	x
CC(C)c1ccc(OCCCCN2CCNCC2)cc1	0	11	-2	62*	-2	12
C[C@H](O)[C@H]1NC(=O)[C@H]2CN(C(=O)Oc3ccc(Cl)cc3)CCN2C1=O	0	5	0	5	x	x
CCSc1nnc(NC(=O)CCS(=O)(=O)c2ccc(C)cc2)s1	0	5	2	2	x	x
O=C(COc1ccccc1F)OCCN1CCCC1	0	-8	-1	57*	6	6
c1ccc2c(CN3CCOCC3)cccc2c1	0	8	0	38	x	x
COc1ccc(NC(=O)CCC(=O)OCC(=O)c2ccc(Cl)c(Cl)c2)cc1	0	13	1	62*	14	16
COc1ccc(OC)c(CN2CCC(N3CCCC(C)C3)CC2)c1 (stereo not drawn)	0	1	2	51*	-6	4
O=C(C1CCNCC1)N1CCN(Cc2ccc3c(c2)OCO3)CC1	0	-6	0	56*	9	13
COc1ccc(C(=O)c2ccc(OC)c(OC)c2)cc1OC	0	5	-1	1	x	x
O=C(COC(=O)c1ccc([N+](=O)[O-])o1)Nc1ccc2c(c1)OC(F)(F)O2	0	14	1	82*	8	13
CN1CCN(CC(=O)Nc2c3c(nc4ccccc24)N(C)CC3)CC1	0	7	0	79*	-8	-3
O=[N+]([O-])c1ccc(CN2CCN(Cc3ccncc3)CC2)cc1	0	7	-1	65*	10	15
CCCS(=O)(=O)N1CCN(Cc2ccc(OC)c(OC)c2OC)CC1	0	-1	0	52*	7	7
Cc1nn(CC(=O)NC2CCN(Cc3ccccc3)CC2)c(=O)c2cccn12	0	4	-2	-4	x	x
COC(=O)c1cc(S(=O)(=O)NCCCN(C)Cc2ccccc2)c[nH]1	1	3	0	56*	13	5
O=C(NCc1cccnc1)/C(=C/c1ccc(-c2cccc([N+](=O)[O-])c2)o1)S(=O)(=O)c1ccccc1	0	14	-1	7	x	x
COc1cc(C(=O)N2CCN(Cc3ccncc3)CC2)cc(OC)c1OC	0	0	-1	76*	-9	-2
CN(CC(=O)Nc1c2c(nc3ccccc13)N(C)CC2)Cc1ccccc1	0	22	4	65*	-6	-7
CC1CCCC(N2CCN(Cc3ccc([N+](=O)[O-])cc3)CC2)C1 (stereo not drawn)	0	-14	-1	94*	-6	-2
CCCCN1C(=O)CCc2cc(NS(=O)(=O)CC(C)C)ccc21	0	10	0	-6	x	x
SMILES	FBW7 act	TEAD-YAP block	GPR151 ag	MITF primary	MITF confirm	AlphaScreen intf2
O=C(Nc1ccc(O)c(-c2nc3ccccc3s2)c1)c1cccc(Oc2ccccc2)c1	0	0	1	61*	3	1
COCCCNc1nc2ccccc2n(CC(=O)N2CCCCCC2)c1=O	0	3	1	3	x	x
CC[C@H](C)[C@@H]1NC(=O)[C@@H]2C[C@H](NCc3cccc(F)c3)CN2C1=O	0	2	1	-2	x	x
O=C(O)c1ccc(/C=C2/NC(=O)N(c3ccc(Cl)cc3)C2=O)cc1	0	-7	1	-20	x	x
Cc1nn(C)cc1CN(C)C(Cc1ccccc1F)C1CCN(C(=O)c2cccnc2)CC1 (stereo not drawn)	0	-12	-1	-5	x	x
CCN1CCN(CCOc2ccc(I)cc2)CC1	0	0	0	64*	13	16
O=C(c1ccc(N2CCC(NCCc3cccc(F)c3)CC2)cc1)N1CCCC(CO)C1 (stereo not drawn)	0	-2	0	7	x	x
O=C(N/N=C\c1cccc([N+](=O)[O-])c1)c1cnccn1	0	-21	-1	66*	1	15
COc1ccc(C(=O)Nc2ncc(Cc3cc(Cl)ccc3Cl)s2)cc1OC	1	-3	-1	68*	-6	1
COCCCNCCOc1ccc2ccccc2c1Br	0	-4	0	59*	7	18
CCCS(=O)(=O)N1CCN(CC(=O)c2cccs2)CC1	0	0	2	67*	7	18
COc1ccc(CN2CCN(CCCc3ccccc3)CC2)c(OC)c1	0	-2	-1	74*	7	15
CC(C)(C)ONC(=O)c1cnc2sc3ccccc3n2c1=O	2	-10	-1	18	x	x
CCc1nc(SCC(=O)Nc2cc(OC)ccc2OC)c2c(=O)n(C)c(=O)n(C)c2n1	0	7	2	-19	x	x
O=C(CSc1cccc2cccnc12)N1CCCCC1	0	-19	0	-8	x	x
COc1ccc(CCN(C(=O)c2ccc(Cl)cc2)C2CC(=O)N(c3ccccc3)C2=O)cc1OC (stereo not drawn)	0	6	0	2	x	x
CCCCNCCOc1cc(C)ccc1C	0	5	-1	14	x	x
O=[N+]([O-])c1nn(-c2cccc(Cl)c2)n(O)c1=NC1CCCCC1	-1	5	-1	56*	15	14
S=c1[nH]nc(CN2CCSCC2)n1-c1cccc(Cl)c1	-1	-7	0	62*	17	16
CC1=C(C(=O)OC2CCCCC2)C(c2c(F)cccc2Cl)NC(=O)N1C (stereo not drawn)	0	-14	-1	2	x	x
O=C(CN1CCC(c2ccc(F)cc2)CC1)N1CCCC1	0	-4	0	14	x	x
OCC1CCCN1c1nc(NCCc2ccc(O)cc2)c2ncn(-c3ccsc3)c2n1 (stereo not drawn)	0	19	-2	6	x	x
Cc1ccc(S(=O)(=O)Nc2nc(O)c(C3=c4cc([N+](=O)[O-])ccc4=NC3=O)s2)cc1	0	-2	2	11	x	x
Cc1ccccc1NC(=O)c1c(NC(=O)c2cccs2)sc2c1CCCCC2	0	-1	0	2	x	x

Screening results from PubChem.
